# The supplement of paper PMC6555819
# Tested on: LXRb:RXRa (NR concentration 270 nM, RXRa partner concentration 90 nM)
# Assay: PBM binding z-score (relative to random genomic background probes); higher = stronger binding; sequences stand for … in GC…GCGATTGACAGCGTAGAATGAAGG
# Summary of the method: (§1)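 Ligand-free nuclear receptor dimers were bound for 1 h to custom Agilent 4×180K protein-binding microarrays. Detection used antibodies against each partner (one per run). Binding z-scores rest on regression-normalized fluorescence, with random background probes as the reference.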
row,Sequence,PBM binding z-score
1,TCGAGTAGGTTAGGGGCATGCAGAATGGCGTCGA,0.49
2,TCATATAGGTGAAGGTGAAAGTCGAACGATATGA,0.713
3,GCGACCGGGGCAAAGCAGGTTACCATAAGGTTGG,0.0322
4,CAGACTGGGGCAAGGTTACCATAACGCACAGCCA,1.07
5,CCTAGTTGGTCTAGGTCACACACGCTATAGGTAC,1.68
6,ATATGTAGGTTATCGGGTCATTCCGTTTGCGCAT,3.11
7,CCTAACAGGCCAATCTGGGTCACTCAAGGCTTGA,1.19
8,CCTAGCAGGCCAGGGTCACTCGAGCATTTCGCTT,1.78
9,CAAACTAGGTCGCGAAAGGTCAAAGTCGAATGAC,5.96
10,ACTAGTTGGTCAGCCGAGGTCACACACAATTCGG,3.32
11,TCTTGTAGATCAATAGAGATTAAGAAAGTGCGCT,-0.171
12,ACTAGTTGGTCAGCTGAGGTCAGACACAATTCGG,2.03
13,AGAACGAGGGCACGCTGAGTTGATAGAAGAGTAG,0.106
14,ACTCGGAGGCCAAAGGTCAGAGCTACGCCAGTGA,3.69
15,TATACAGCGTCAAAGGCCAGAGTACGAATGTCGA,-0.616
16,AGAACGAGGGCACGCTTAGTTGATAGCAGAGTAG,0.495
17,GCTTACGGGTCAAAGCTTATAGCATGAATAGAAT,3.78
18,TGTCAAAGTTCAAAGGTAACATAAGTATCCACAC,5.05
19,AGTCAAAGTTCATCTAGGTACCGTAAGATATGCT,3.95
20,CCTAGTTGGTCAAGGTCACACAAGCTATAGGTAC,3.76

row,Sequence,PBM binding z-score
1,ATATGTAGGTTATCGGGACATTCAGTTTGCGCAT,0.858
2,CCTCACGGGTCAAGGTTATAGCACGGGTGGTACG,2.74
3,TCATATTGGTAAACAGGTGAAAGTCCGTAAGTTA,1.15
4,CTCGAAAGGTCGGTCGAGGTGAGTATACGGATAA,1.29
5,CGTCCAAGGTCATAGGAGGTCAGTTAAGACAGAT,6.32
6,GATACAGGGTCAGCTAGAGGCCAGAGTTTGGAAA,2.49
7,GCTAGTTGGTCAGTAAAAGGTCACACATCGGTCG,4.13
8,TCATATAGGTAAAAGGTGGAAGTCGGTGTGGTAA,1.22
9,GCAGACAGGTGAAACGCAGGAAACTCAGGGTGGC,-0.346
10,CCTGCTAGATCAATGGTCAGCTAAAGCAGCTCGC,-0.945
11,GTACCAGGGTGAATAGGTCGTTGATGAGTAGGCG,0.582
12,TCATATAGGTCAATGCTAGGTGAAAGTCCGATCT,3.52
13,GCTAGCTGGCCATTTGGGTCACTCAATGACGGGC,-0.164
14,TCATATAGGTAAACGTGAAAGTCGAACGATATGA,0.164
15,CAAACTAGGTCAAAGGTCTAAGTCGAGCCAACCA,3.21
16,GCTTACGGGTCATAGGTTATAGCATGAATAGAAT,4.2
17,CAAACTAGGTCACGAAAGGTCAAAGACGAATGAC,7.29
18,CGTCCCAGGTCAATGCTAGGTCAGTGAAAGCATT,3.02
19,TCTCGGAGGACACGAACGGTCAGAGCTCGACATC,-0.277
20,CCGACTGGGGCATAATGTTACCATAAGCCAGCCC,-0.186

# Tested on: LXRb homodimer (NR concentration 270 nM)
# Assay: as above
# Summary of the method: as §1
row,Sequence,PBM binding z-score
1,TCGAGTAGGTTAGGGGCATGCAGAATGGCGTCGA,-0.161
2,TCATATAGGTGAAGGTGAAAGTCGAACGATATGA,-0.39
3,GCGACCGGGGCAAAGCAGGTTACCATAAGGTTGG,-1.28
4,CAGACTGGGGCAAGGTTACCATAACGCACAGCCA,-0.19
5,CCTAGTTGGTCTAGGTCACACACGCTATAGGTAC,0.465
6,ATATGTAGGTTATCGGGTCATTCCGTTTGCGCAT,0.638
7,CCTAACAGGCCAATCTGGGTCACTCAAGGCTTGA,-0.0196
8,CCTAGCAGGCCAGGGTCACTCGAGCATTTCGCTT,-0.991
9,CAAACTAGGTCGCGAAAGGTCAAAGTCGAATGAC,1.92
10,ACTAGTTGGTCAGCCGAGGTCACACACAATTCGG,0.882
11,TCTTGTAGATCAATAGAGATTAAGAAAGTGCGCT,-0.122
12,ACTAGTTGGTCAGCTGAGGTCAGACACAATTCGG,0.149
13,AGAACGAGGGCACGCTGAGTTGATAGAAGAGTAG,-0.925
14,ACTCGGAGGCCAAAGGTCAGAGCTACGCCAGTGA,0.134
15,TATACAGCGTCAAAGGCCAGAGTACGAATGTCGA,-0.382
16,AGAACGAGGGCACGCTTAGTTGATAGCAGAGTAG,-0.638
17,GCTTACGGGTCAAAGCTTATAGCATGAATAGAAT,0.156
18,TGTCAAAGTTCAAAGGTAACATAAGTATCCACAC,2.12
19,AGTCAAAGTTCATCTAGGTACCGTAAGATATGCT,1.62
20,CCTAGTTGGTCAAGGTCACACAAGCTATAGGTAC,1.03

row,Sequence,PBM binding z-score
1,ATATGTAGGTTATCGGGACATTCAGTTTGCGCAT,0.692
2,CCTCACGGGTCAAGGTTATAGCACGGGTGGTACG,-0.33
3,TCATATTGGTAAACAGGTGAAAGTCCGTAAGTTA,0.247
4,CTCGAAAGGTCGGTCGAGGTGAGTATACGGATAA,-0.496
5,CGTCCAAGGTCATAGGAGGTCAGTTAAGACAGAT,1.11
6,GATACAGGGTCAGCTAGAGGCCAGAGTTTGGAAA,-0.678
7,GCTAGTTGGTCAGTAAAAGGTCACACATCGGTCG,0.936
8,TCATATAGGTAAAAGGTGGAAGTCGGTGTGGTAA,0.619
9,GCAGACAGGTGAAACGCAGGAAACTCAGGGTGGC,-1.08
10,CCTGCTAGATCAATGGTCAGCTAAAGCAGCTCGC,-0.566
11,GTACCAGGGTGAATAGGTCGTTGATGAGTAGGCG,-0.461
12,TCATATAGGTCAATGCTAGGTGAAAGTCCGATCT,1.02
13,GCTAGCTGGCCATTTGGGTCACTCAATGACGGGC,-1.15
14,TCATATAGGTAAACGTGAAAGTCGAACGATATGA,0.105
15,CAAACTAGGTCAAAGGTCTAAGTCGAGCCAACCA,0.734
16,GCTTACGGGTCATAGGTTATAGCATGAATAGAAT,0.262
17,CAAACTAGGTCACGAAAGGTCAAAGACGAATGAC,2.75
18,CGTCCCAGGTCAATGCTAGGTCAGTGAAAGCATT,-0.0307
19,TCTCGGAGGACACGAACGGTCAGAGCTCGACATC,-0.841
20,CCGACTGGGGCATAATGTTACCATAAGCCAGCCC,-0.735
